Screening data deposited in PubChem BioAssay by Broad Institute.
The sample as a whole holds a higher share of hits than the screen did.
EZH2 inh = blocks human EZH2/PRC2 H3K27 methylation. Q15910. DELFIA TRF, 1 h. inhibition, % at 12.5 µM. 57,000 compounds, 0.35% hits;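 active = mean inhibition of replicates at least 50% and every single replicate also reaching 50%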;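 note: dimethyl H3K27 on biotinylated H3 21-44 peptide detected by antibody; plate controls were median neutral control wells for no effect and median positive control wells for full effect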
Target sequence (Q15910 whole entry, looked up): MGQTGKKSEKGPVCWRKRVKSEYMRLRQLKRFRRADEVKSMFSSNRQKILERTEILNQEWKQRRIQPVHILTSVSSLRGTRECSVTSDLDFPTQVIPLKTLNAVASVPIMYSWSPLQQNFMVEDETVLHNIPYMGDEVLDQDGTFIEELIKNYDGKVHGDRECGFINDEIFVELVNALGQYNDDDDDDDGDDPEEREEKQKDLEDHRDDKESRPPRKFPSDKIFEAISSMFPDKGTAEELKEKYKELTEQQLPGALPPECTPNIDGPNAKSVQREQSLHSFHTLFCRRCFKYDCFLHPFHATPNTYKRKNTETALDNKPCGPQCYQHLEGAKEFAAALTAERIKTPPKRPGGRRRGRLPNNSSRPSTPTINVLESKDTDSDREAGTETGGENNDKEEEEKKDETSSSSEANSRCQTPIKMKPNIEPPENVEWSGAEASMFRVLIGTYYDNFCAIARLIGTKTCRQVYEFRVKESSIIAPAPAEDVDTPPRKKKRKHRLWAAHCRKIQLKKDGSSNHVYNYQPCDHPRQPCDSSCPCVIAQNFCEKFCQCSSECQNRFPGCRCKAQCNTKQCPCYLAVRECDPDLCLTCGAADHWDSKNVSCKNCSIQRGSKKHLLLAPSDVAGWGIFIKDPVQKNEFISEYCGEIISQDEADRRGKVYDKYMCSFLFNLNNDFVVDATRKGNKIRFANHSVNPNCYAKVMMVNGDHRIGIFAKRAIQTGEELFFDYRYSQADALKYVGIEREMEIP
Starred values were filed as active, the others as inactive.

SMILES	EZH2 inh
CCOC(=O)c1c(NC(=O)CSc2nc3ccccc3c(=O)[nH]2)sc2c1CCCC2	76*
Cc1cccc(NC(c2ccc([N+](=O)[O-])cc2)c2ccc3ccc(C)nc3c2O)n1 (centres undefined)	1
COC(=O)[C@H](Cc1ccccc1)N1C(=O)O[C@H](Cc2ccccc2)[C@@H]1/C=C/C1CC1	56*
CCSc1nc2ccccc2n1C(CC(=O)O)C(=O)O (centres undefined)	-8
CC(=O)Nc1ccc(C(=O)CSc2nc3ccccc3o2)cc1	-3
Cc1ccc(/C=C/c2ccc(=O)n(Cc3ccccc3Cl)n2)cc1	70*
C[C@@H]1O[C@@H](O[C@@H]2[C@@H](O)[C@H](Oc3c(-c4ccc(O)cc4)oc4cc(O)cc(O)c4c3=O)O[C@H](CO)[C@H]2O)[C@H](O)[C@H](O)[C@H]1O	59*
COc1cccc(C#Cc2cnc3c(c2)C(=O)N([C@@H](C)CO)C[C@@H](C)[C@@H](CN(C)C(=O)C2CCCCC2)O3)c1	-10
OCCCNc1nc(-c2ccccc2Cl)c2cc(Br)ccc2n1	-2
O=c1cc(-c2ccc(O)cc2)oc2cc(O[C@@H]3O[C@H](CO)[C@@H](O)[C@H](O)[C@H]3O[C@@H]3OC[C@](O)(CO)[C@H]3O)cc(O)c12	-11
Cc1cccc(-c2nnc(SCC(=O)Nc3cccc(C)c3C)n2C)c1	-10
CCn1cc(C(C)NC(=S)Nc2cccc([N+](=O)[O-])c2)c(C)n1 (centres undefined)	-13
Cc1cc(Cl)ccc1NC(=O)CNS(=O)(=O)c1ccc(Br)cc1	8
CS(=O)(=O)N(CC(=O)Nc1ccc(C(F)(F)F)cc1)c1cccc([N+](=O)[O-])c1	-8
COC(=O)c1ccccc1NC(=O)c1ccc(NC(=O)COc2ccccc2)cc1	10
C[C@@H]1CN([C@@H](C)CO)C(=O)c2cc(NS(=O)(=O)c3cccs3)ccc2O[C@@H]1CN(C)Cc1ccccc1	1
COc1ccc([Si](C)(C)[C@@H]2[C@@H](CCn3cc([C@H](O)c4ccccc4)nn3)O[C@]3(C(=O)N(c4ccccc4)c4ccccc43)[C@H]2C)cc1	11
CN(C)/C=C(\C(=O)Nc1ccc(F)c(F)c1F)S(=O)(=O)c1ccccc1	-9
O=C(CSc1n[nH]c(-c2ccc(Cl)cc2Cl)n1)Nc1ccc(I)cc1	58*
Cc1nc(S(=O)(=O)N[C@@H]2CCCN(Cc3ccc(OCCO)cc3)C2)cn1C	-2
O=c1c(O)c(-c2cc(O)c(O)c(O)c2)oc2cc(O)cc(O)c12	93*
COc1ccc(-c2nc(SCC(=O)Nc3cccc(C(F)(F)F)c3)n[nH]2)cc1	19
COc1ccc2c(c1)c(CC(=O)OCc1ccccn1)c(C)n2C(=O)c1ccc(Cl)cc1	56*
CS(=O)(=O)N(CC(=O)Nc1cccc([N+](=O)[O-])c1)c1cc(Cl)c(Cl)cc1Cl	-2
CC(C)(C)OC(=O)N1CCC[C@H]1/C=N/NC(=O)CCCCCCC(=O)NO	-6
SMILES	EZH2 inh
COc1ccc([Si](C)(C)[C@@H]2[C@@H](CCO)O[C@]3(C(=O)N(c4ccccc4)c4ccccc43)[C@H]2C)cc1	51*
COc1cccc2c1C(=O)CC(c1ccccc1)O2 (centres undefined)	-11
C/C=C1/[C@H](O[C@@H]2O[C@H](CO)[C@@H](O)[C@H](O)[C@H]2O)OC=C(C(=O)OC)[C@H]1CC(=O)OCCc1ccc(OC(=O)C[C@@H]2C(C(=O)OC)=CO[C@@H](O[C@@H]3O[C@H](CO)[C@@H](O)[C@H](O)[C@H]3O)/C2=C/C)cc1	61*
O=C(CCCCC(=O)N/N=C/c1ccc(F)c(Oc2ccccc2)c1)NO	-11
COc1cc(O)c(C(=O)/C=C/c2ccc(OC)c(OC)c2)c(OC)c1	9
Cc1sc(NC(=O)c2cnccn2)c(C(N)=O)c1-c1ccccc1	-3
CC1CCC2(C)C(CC(O)C(O)C2(O)CO)C1(C)CCc1ccoc1 (centres undefined)	-9
COC(=O)c1cc(C)sc1NC(=S)NCCc1ccccc1OC	11
O=c1cc(-c2ccc(O)c(O)c2)oc2c(C3O[C@H](CO)[C@H](O)[C@H](O)[C@H]3O)c(O)cc(O)c12 (some centres undefined)	81*
COC(=O)CCCCCCC(=O)N/N=C/C1(NC(=O)OC(C)(C)C)CCCC1	-33
NNC(=O)c1ccccc1O	-44
Cc1ccc(-c2ccc3c(c2)O[C@H](CN(C)Cc2ccc(C(=O)O)cc2)[C@@H](C)CN([C@@H](C)CO)S3(=O)=O)cc1	44
CCOc1ccc(NC(=O)C(C)n2nc([N+](=O)[O-])c(Br)c2C)cc1 (centres undefined)	22
Cc1ccccc1NC(=O)CSc1nc(N)c2c3c(sc2n1)COC(C)(C)C3	2
O=C(C1CCCO1)N1CCN(C/C=C/c2ccccc2)CC1 (centres undefined)	-6
C/C=C1\[C@H](O[C@@H]2O[C@H](CO)[C@@H](O)[C@H](O)[C@H]2O)OC=C(C(=O)OC)[C@H]1CC(=O)OC	-6
O=S(=O)(NC1CCN(Cc2cccc(OCCO)c2)CC1)c1ccc(Cl)cc1	-1
CN(CC(=O)Nc1ccccc1Sc1ccccc1)S(=O)(=O)c1ccc(F)cc1	12
COC(=O)c1ccc(NC(=O)CCC(=O)c2ccc(C)cc2C)cc1	10
O=c1c(O)c(-c2ccc(O)c(O)c2)oc2cc(O)cc(O)c12	62*
O=C(NO)c1ccc(C(=O)N/N=C/c2ccccc2C(=O)O)cc1	5
Cc1cccc(NC(=O)CSc2nnc(-c3cccnc3)n2-c2ccccc2)c1C	-5
COc1cccc(C(Nc2cc(C)ccn2)c2ccc3ccc(C)nc3c2O)c1 (centres undefined)	14
Clc1ccc(OCCCCSc2ncccn2)cc1	28
COC(=O)c1ccccc1NC(=O)C(C)Oc1ccc2c(C)cc(=O)oc2c1 (centres undefined)	3
SMILES	EZH2 inh
O=C(NO)c1ccc(C(=O)N/N=C/c2ccc(I)cc2)cc1	8
COc1ccc(C)cc1S(=O)(=O)NCCO	14
COc1cccc(C(=O)NC(c2ccc(C)cc2)c2cc(Cl)c3cccnc3c2O)c1 (centres undefined)	-11
CC1OC(Oc2cc(O)c3c(=O)c(OC4OC(CO)C(O)C(O)C4OC4OC(C)C(O)C(O)C4O)c(-c4ccc(O)cc4)oc3c2)C(O)C(O)C1O (centres undefined)	-12
CCn1c(SCC(=O)Nc2ccc(Br)c(Cl)c2)nnc1-c1ccccc1O	1
Cc1cc(C(F)(F)F)nc(SCC(=O)Nc2ccccc2C(F)(F)F)n1	4
